Here are results for 47 molecules from ChEMBL document CHEMBL3988442, “University of Dundee, Small-Polar-MMV Screening Library” (2021).

This test concerns Trypanosoma brucei. Kind of test: Trypanosoma brucei 72 hour study. The test is classed as functional, organism-based. On the set-up: scale not given: in the data most compounds retested in dose-response had high values.

Hit rate of the full screen: of about 66,000 compounds, about 960 (1.5%) showed an effect of 50% or more. Many of the other results were omitted from the sample, so strong results are more common in it than they were.

With `COc1ccc(C(C)(C)C)cc1CN1CCn2c(CO)nnc2C1.O=C(O)CC(O)(CC(=O)O)C(=O)O`, the “Percent Effect” value (30.3 µM, […]) is listed as 3.045%. Same read-out and setting: for `CC(=O)N1CCN([C@@H]2CC[C@@H](NC(=O)c3ccc(C)nc3)[C@H]2O)CC1` the value was -14.37%. Still for that read-out and setting: as for `CCN1CCN(c2ncc3c(n2)CN(c2cnn(CC)c2)C3=O)CC1`, the figure is -16.78%.

Take `CCOc1cc(CNc2nnn(C)n2)ccc1OCc1ccc(Cl)cc1`: the “Percent Effect” value (30.3 µM, […]) is on record as 13.85%. On to `CO[C@H]1CN(C(=O)c2ccc(-c3ccccc3)[nH]2)CC[C@H]1N`, for which the “Percent Effect” value (30.3 µM, […]) was 21.81%. For the molecule `CN1[C@H]2CC[C@@H]1CN(C(=O)c1ccc(-c3ccccc3)[nH]1)CC2`, the “Percent Effect” value (30.3 µM, […]) is 99.15%. Regarding `O=C(c1ccc(-c2ccccc2)[nH]c1=O)N1CCN(C2CC2)CC1`, the “Percent Effect” value (30 µM, 30.03 µM) is -17.15%. Still for that read-out and setting: for `CCOC(=O)CCn1cnc2onc(-c3ccc(OC)cc3)c2c1=O` the value was -27.94%. On to `Cc1nc(C2CCCN2C(=O)c2ccc3c(c2)nc(C)n3C)no1` (stereo not drawn), for which the “Percent Effect” value (10 µM) was -28.6% and the “Percent Effect” value (30.3 µM, […]) is reported as -7.833%. Turning to `CS(=O)(=O)CC(=O)N1C[C@H]2CCC[C@@]2(COc2ccccn2)C1.O=C(O)C(F)(F)F`, the “Percent Effect” value (30.3 µM, […]) is recorded as -20.95%. On the same count and under the same terms, as for `CC(C)Oc1ccc(C(=O)NCc2ccc3c(c2)CCCN3C)cn1`, the figure is 9.808%. For `CN1CCCc2cc(CNC(=O)c3ccc(-n4cnnc4)cc3)ccc21`, the “Percent Effect” value (30.3 µM, […]) was 53.86%. Consider `CN1CCCc2cc(CNC(=O)c3ccncc3)ccc21`, for which, for the setting “30 µM, 30.03 µM”, the “Percent Effect” value was found to be 8.977%. Turning to `COC(=O)c1cccc(C(=O)NCc2ccc3c(c2)CCCN3C)c1`, for the setting “30.3 µM, […]”, the “Percent Effect” value came to 1.912%. Take `COc1cc(C(=O)NCc2ccc3c(c2)CCCN3C)cc(OC)c1Br`: the “Percent Effect” value (30.3 µM, […]) worked out at 56.02%.

In the case of `CN1CCCc2cc(CNC(=O)c3cc[n+]([O-])cc3)ccc21`, the “Percent Effect” value (30.3 µM, […]) was found to be 2.114%.

As to `CC(C)n1c(=O)c2ccccc2n(CCCN(C)C)c1=O.Cl`, under “30 µM, 30.03 µM”, the “Percent Effect” value worked out at 2.697%. For `COCC(=O)Nc1ccnn1-c1ccc(Cl)cc1`, the “Percent Effect” value (30.3 µM, […]) is given as 12.6%. Same read-out and setting: as for `Cc1ncc2c(n1)C1(CCN(C(=O)C(C)C)CC1)OCC2.Cl`, the figure is -4.848%.

On to `O=C(Cn1ccc2sccc2c1=O)NCc1ccccc1F`, for which, where the note is “30 µM, 30.03 µM”, the “Percent Effect” value worked out at 1.93%.

Turning to `Clc1cc(NCc2ccncc2)nc2[nH]ccc12`, the “Percent Effect” value (30 µM, 30.03 µM) was -24.9%. Turning to `O=C(NCCc1ccccc1)C1CCC(Cn2cnnn2)CC1` (stereo not drawn), for the setting “30 µM, 30.03 µM”, the “Percent Effect” value is reported as 56%. Still for that read-out and setting: as for `COc1ccccc1CCNC(=O)C1CCC(Cn2cnnn2)CC1` (stereo not drawn), the figure is -33.08%; as for `COc1ccc(CCNC(=O)C2CCC(Cn3cnnn3)CC2)cc1` (stereo not drawn), 42.94%.

For `Cl.Clc1ccccc1CN1CCc2nc(C3CCNCC3)ncc2C1`, the “Percent Effect” value (30.3 µM, […]) was 9.906%. In the case of `O=C(NCCCOCC1CC1)Nc1ccc(-n2cncn2)c(F)c1`, the “Percent Effect” value (10 µM) is -25.61%. On to `CN(C(=O)NC1CC1)C1CCN(c2ccc(Cl)cc2)CC1`, for which the “Percent Effect” value (30 µM, 30.03 µM) is reported as -50.01%. Still for that read-out and setting: as for `CC(C)[C@H](NC(=O)N1CCN(c2ccc(Cl)cc2)CC1)C(=O)NC1CC1`, the figure is -23.38%; as for `CNS(=O)(=O)c1ccccc1N1CCN(C(=O)NC(C)C)CC1`, -6.64%; as for `CC(C)NC(=O)[C@@H](NC(=O)N1CCN(c2ccc(Cl)cc2)CC1)C(C)C`, 72.09%. On the same count and under the same terms, for `CC(NC(=O)N1CCN(c2ccc(Cl)cc2)CC1)C(=O)N1CCSCC1` (stereo not drawn) the value was 25.8%. Still for that read-out and setting: as for `CC(C)NC(=O)C(C)NC(=O)N1CCN(c2ccc(Cl)cc2)CC1` (stereo not drawn), the figure is 51.3%. For the molecule `CC(=O)c1ccc(N2CCN(C(=O)NC(C)c3ccc(C)o3)CC2)cc1` (stereo not drawn), the “Percent Effect” value (30 µM, 30.03 µM) turned out to be 19.85%. With `CC(C)C(NC(=O)N1CCN(c2ccc(Cl)cc2)CC1)C(=O)NC1CC1` (stereo not drawn), the “Percent Effect” value (30 µM, 30.03 µM) is recorded as 53.99%. Regarding `CC(C)NC(=O)[C@H](C)NC(=O)N1CCN(c2ccc(Cl)cc2)CC1`, where the note is “30 µM, 30.03 µM”, the “Percent Effect” value was 36.61%. With `CC(C)NC(=O)C(NC(=O)N1CCN(c2ccc(Cl)cc2)CC1)C(C)C` (stereo not drawn), the “Percent Effect” value (30 µM, 30.03 µM) is on record as 55.67%. Same read-out and setting: for `C[C@H](NC(=O)N1CCN(c2ccc(Cl)cc2)CC1)C(=O)N1CCSCC1` the value was -37.38%. For the molecule `Cn1cc(NC(=O)CNC(=O)N2CCN(c3ccc(Cl)cc3)CC2)cn1`, the “Percent Effect” value (30.3 µM, […]) turned out to be 4.499%.

Take `CCS(=O)(=O)c1ccccc1N1CCC(NC(C)=O)CC1`: the “Percent Effect” value (30 µM, 30.03 µM) was 4.915%. Consider `O=C(O)C(F)(F)F.O=C([C@H]1C[C@@H]2CCN(c3cccc(F)c3)C[C@H]2O1)N1CCCCO1`, for which the “Percent Effect” value (30.3 µM, […]) is on record as -0.6141%.

Consider `CCOCC1CN(C(=O)Cc2ccccn2)Cc2cnn(C)c21.O=C(O)C(F)(F)F.O=C(O)C(F)(F)F` (stereo not drawn), for which, for the setting “30.3 µM, […]”, the “Percent Effect” value was -7.447%.

`Cc1ccc(C)c(CN(CC(N)=O)C(C)C)c1`: for the setting “30 µM, 30.03 µM”, the “Percent Effect” value was -11.18%.

Consider `CCCNCc1cc2c(C)cc(C)cc2n2c(=O)n(C)nc12`, for which, where the note is “30.3 µM, […]”, the “Percent Effect” value is on record as 24.54%. As to `Cc1nc(N)c2ccc(C3CCCCN3)nc2n1.Cl` (stereo not drawn), the “Percent Effect” value (30.3 µM, […]) is given as -17.89%. In the case of `O=C(O)C(F)(F)F.O=C(c1ncccn1)N1C[C@H]2CCC[C@@]2(COCc2ccncc2)C1`, the “Percent Effect” value (30 µM, 30.03 µM) is on record as 14.62%. On the same count and under the same terms, as for `Brc1cccnc1OC1CCNCC1.Cl`, the figure is -18.95%. With `O=C(CCc1ccco1)N1CCc2[nH]nc(COc3ccccc3)c2C1`, the “Percent Effect” value (30 µM, 30.03 µM) was -57.79%.
